# Most compounds without a hit are left out; they make up all but 3.3% or so of the library.
# SARS PLP yeast: SARS-CoV PLP inhibition in yeast. S. cerevisiae expressing SARS-CoV PLpro, growth rescue. Potency, µM (doses to about 32.9 µM), without a hit: top-dose activity, positive = growth rescue, actives largely listed as activators. actives 0.19% (n = 330,000). AID 485353; calls by dose curve; note: 0% is about no effect; nearly all actives have a fitted effect of over 55% in size
# RE007 growth inh: less growth of the S. pombe RE007 Vpr strain. S. pombe RE007 Vpr strain, BacTiter-Glo ATP luminescence, 24 h. Potency, µM (highest dose often 92.2 µM), without a hit: at the top dose activity change, negative = less growth, usual class: inhibitors. actives 0.21% (n = 360,000). AID 651644; active = well fitted falling curve with a large enough effect; inconclusive = small, poorly fitted or top-dose-only effect; inactive = no such curve, though single readings can be large or run the other way; note: % is set by controls: 0 for no effect and ±100 for the full control effect; nearly all actives have a fitted effect of over 50% in size
#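 Fission yeast RE007 carrying one integrated HIV-1 vpr copy, seeded at OD 0.01 in PMG+AL medium with 23 nL pinned compound. Grown 24 h at 30 degrees; viability read by BacTiter-Glo luminescence after 5 min.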
# Sm TGR inh: inhibitors of Schistosoma mansoni thioredoxin glutathione reductase | purified TGR, DTNB reduction, TNB absorbance 405 nm | Q962Y6 | actives 3% (n = 360,000) | AID 485364 | Potency, µM (top dose mostly 114 µM), inactives show at the highest dose activity change, negative = inhibition, actives largely listed as inhibitors; note: % is set by controls: 0 for no effect and ±100 for the full control effect; nearly all actives have a fitted effect of over 60% in size
#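 TGR 20 nM + NADPH 100 uM (dispensed conc.), cpd preinc 15 min RT; start with NADPH (500 uM addition) then DTNB (15 mM addition). Kinetic TNB absorbance, 405 nm filter. Four-parameter Hill fit across titration.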
# Tb PYK inh: blocks Trypanosoma brucei pyruvate kinase; Potency, µM (titrated, usually from 76.8 µM), for the others: at the top dose activity, negative = inhibition, actives largely listed as inhibitors; TbPYK enzyme, Kinase-Glo Plus ATP luminescence, 45 min; Q57TT1; actives 0.12% (n = 410,000); note: % is set by controls: 0 for no effect and ±100 for the full control effect; nearly all actives have a fitted effect of over 50% in size
#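 In this concentration-response screen, enzyme-free wells defined baseline while DMSO plates tracked drift. Each reaction combined TbPYK, substrate, compound and 130 uM ADP for 45 min at room temperature. Kinase-Glo Plus luminescence gave the signal.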
# AmpC inh no detg: blocks E. coli AmpC beta-lactamase in detergent-free assay | Potency, µM (top dose mostly 57.1 µM), without a hit: at the top dose activity change, negative = inhibition, most hits filed as inhibitors | P00811 | AID 485341 | actives 0.52% (n = 330,000) | AmpC nitrocefin hydrolysis, absorbance 480 nm, 0.0001% Triton;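 note: plate controls were no compound for no effect and no enzyme for full effect; nearly all actives have a fitted effect of over 20% in size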
# Target sequence (P00811 whole entry, looked up): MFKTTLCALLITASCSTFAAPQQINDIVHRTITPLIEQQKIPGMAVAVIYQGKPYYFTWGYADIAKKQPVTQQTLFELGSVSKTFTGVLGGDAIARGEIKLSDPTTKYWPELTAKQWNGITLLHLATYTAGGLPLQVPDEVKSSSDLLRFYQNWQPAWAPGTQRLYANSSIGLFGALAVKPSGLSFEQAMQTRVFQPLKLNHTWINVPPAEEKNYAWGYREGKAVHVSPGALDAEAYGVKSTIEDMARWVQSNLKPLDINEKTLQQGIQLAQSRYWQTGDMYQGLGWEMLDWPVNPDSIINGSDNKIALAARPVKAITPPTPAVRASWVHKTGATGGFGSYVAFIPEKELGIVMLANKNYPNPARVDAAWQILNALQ
#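 20 mM phosphate pH 7.0 + 0.01% (detergent screen) or 0.0001% Triton X-100; 5.3 nM AmpC reagent; cpd preinc 15 min RT; nitrocefin (800 uM stock) to start; A480 q20 s × 4 min; Activity was normalised to no-enzyme and no-compound control wells.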
# AmpC detergent: blocks E. coli AmpC beta-lactamase in detergent assay. AmpC hydrolysis of nitrocefin, absorbance 480 nm, 0.01% Triton. Potency, µM (highest dose often 114 µM), for the others: top-dose activity change, negative = inhibition, usual class: inhibitors. actives 0.041% (n = 370,000);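 note: 0% = no-compound wells and -100% = no-enzyme wells; nearly all actives have a fitted effect of over 25% in size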
#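 20 mM phosphate pH 7.0 + 0.01% (detergent screen) or 0.0001% Triton X-100; 5.3 nM AmpC reagent; cpd preinc 15 min RT; nitrocefin (800 uM stock) to start; A480 q20 s × 4 min; Activity was normalised to no-enzyme and no-compound control wells.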
# Starred values were filed as active, the others as inactive; ? = inconclusive; / = no result given; [ ] = dose if it differs, or a comment. Unless noted, calls come from the whole dose curve; as a rule, active = well fitted curve in the direction sought with a large enough effect; inconclusive = small, poorly fitted or top-dose-only effect, or another doubt; inactive = no such curve, though single readings can be large; an effect the other way counts as inactive or inconclusive. Potency is the fitted concentration of half-maximal effect.
SMILES,SARS PLP yeast,RE007 growth inh,Sm TGR inh,Tb PYK inh,AmpC inh no detg,AmpC detergent
O=S(=O)(c1ccccc1)c1nc(-c2ccco2)oc1NCCN1CCOCC1,11%,2%,?,0%,35%,5%
CCN(CC)S(=O)(=O)c1ccc(Cl)c(NC(=S)NC(=O)C2CCCC2)c1,5%,-10%,-26%,6%,-26%,-1%
CN1CCN(C(=O)C2=C[C@@H](c3ccccc3)C[C@@H](OCc3ccc(CO)cc3)O2)CC1,0%,7%,40µM*,-14%,55%,8%
CS(=O)(=O)Nc1cccc(C2=NN(C(=O)c3ccccc3)C(c3cccs3)C2)c1 (stereo not drawn),-7%,2%,9%,12%,-14%,7%
COc1ccccc1N1CCN(c2nc3ccc(C)cc3nc2-n2nc(C)cc2C)CC1,/,/,1%,-2%,/,4%
COc1ccc(/C=C(\C#N)C(=O)OCC(=O)NCc2ccccc2Cl)cc1,1%,-4%,0%,-2%,-24%,1%
Cc1oc(/N=C/c2ccc(O)cc2O)c(C#N)c1C,-5%,-9%,50µM*,-11%,-22%,3%
COc1ccc(NC(=O)CSc2ncc(-c3ccc(Cl)cc3)[nH]2)cc1OC,/,/,1%,3%,/,5%
COc1cc(OC)c(OC)cc1CN1CCc2nc(N3CCN(c4ncccn4)CC3)ncc2C1,/,/,22µM*,-11%,/,7%
CCCCC1(C)OC(=O)C(=Cc2ccc(-c3ccc(Cl)c(C(=O)O)c3)o2)C(=O)O1 (stereo not drawn),1%,0%,-9%,?,-26%,-10%
CCc1ccccc1N(CC)C(=O)c1cc2c(s1)-c1ccccc1OC2,/,/,-6%,1%,/,-3%
Cc1cc(C)n(-c2nc3cc(Cl)ccc3nc2Nc2ccc(CC(=O)O)cc2)n1,/,/,2%,0%,/,15%
CC(=O)c1ccc(S(=O)(=O)N2CCn3cccc3C2C)cc1 (stereo not drawn),-2%,-1%,35µM*,0%,0%,-2%
O=C(Nc1cccc2nsnc12)c1ccc(-c2ccc(Br)cc2)o1,-7%,-12%,35µM*,-10%,-23%,-2%
Cc1cccc(-c2nc(CS(=O)CC(=O)NCC3CCCO3)c(C)o2)c1 (stereo not drawn),?,-3%,28µM*,4%,0%,?
Cc1[nH]c2ccccc2c1C(C[N+](=O)[O-])c1ccco1 (stereo not drawn),-6%,-5%,22µM*,-6%,-28%,3%
Fc1ccc(Cl)cc1/C=N/n1cnnc1SCc1ccccc1,0%,-2%,5%,-1%,2%,9%
CCN(C(=O)COC(=O)/C=C/c1ccc(C)o1)c1c(N)n(Cc2ccccc2)c(=O)[nH]c1=O,-1%,-8%,18µM*,?,-1%,?
Cc1cccc(-c2nc(CS(=O)CC(=O)NCc3cccs3)c(C)o2)c1 (stereo not drawn),3%,-5%,-23%,2%,26%,-13%
CN(C)CCNC(=O)c1ccc2c(=O)n(Cc3ccc(Cl)cc3)c(=S)[nH]c2c1,-2%,-7%,45µM*,-9%,-5%,3%
COc1ccc(-n2nc(C(=O)NCCc3ccc(Cl)cc3)c3c4ccccc4n(C)c3c2=O)cc1,/,/,9%,-1%,/,0%
CN1CCN(C2(CNC(=O)c3ccc(C(C)(C)C)cc3)CCCCC2)CC1,/,/,8%,-2%,/,1%
CCOC(=O)c1cccc(NC(=O)c2cc(S(=O)(=O)N3CCCC3)cn2C)c1,/,/,4%,2%,/,4%
CCOc1ccccc1NC(=O)C1CCCC1,/,14%,/,2%,/,/
O=C(CN1C(=O)NC2(CCCCC2)C1=O)Oc1ccc2c(C(F)(F)F)cc(=O)oc2c1,3%,-15%,40µM*,2%,-27%,?
SMILES,SARS PLP yeast,RE007 growth inh,Sm TGR inh,Tb PYK inh,AmpC inh no detg,AmpC detergent
COc1ccc(C2C3=C(CCCC3=O)N(CC(=O)O)C3=C2C(=O)CCC3)cc1Br,/,-14%,/,-2%,/,/
O=[N+]([O-])c1ccccc1S(=O)(=O)NCc1ccco1,9%,0%,6%,-5%,-13%,3%
Cc1ccc(C)c2[nH]c(=O)c(C(c3nnnn3CCc3ccccc3)N3CCOCC3)cc12 (stereo not drawn),4%,-10%,-40%,4%,90%,-23%
CC(C)(C)c1nnc(NS(=O)(=O)c2ccccc2)s1,/,/,/,-10%,/,/
Cc1ccc(C)c(NC(=O)Nc2nnc(N(CC(C)C)CC(C)C)s2)c1,/,/,-3%,3%,/,21%
CCC(CC)c1nn2c(N)c(/C=C3\C(C)=Nc4ccccc43)c(=O)nc2s1,-1%,-6%,-27%,11%,7.9µM*,-6%
CC(C)c1ccc(NC(=O)Cn2nnc(C(=O)NCc3ccc(Cl)cc3)c2N)cc1,/,/,5%,0%,/,4%
C1=C(c2cn(-c3nc4ccccc4s3)nn2)CCCC1,/,-13%,/,0%,/,/
CC(=O)N=c1c(C#N)cc2c(=O)n3cccc(C)c3nc2n1Cc1ccco1,1%,0%,28µM*,-4%,-29%,2%
COc1ccc(CNC(=O)Cn2cc3c(n2)CCCCC3)cc1,15%,-12%,4%,0%,7.1µM*,-4%
O=C(CCl)N1CCN(S(=O)(=O)c2ccc3c(c2)OCCCO3)CC1,10%,3%,16µM*,1%,-19%,-5%
O=C1CSC(=S)N1/N=C/c1ccc(Cl)c([N+](=O)[O-])c1,0%,/,22µM*,/,13µM*,5%
O=C(C1=C[C@@H](c2ccc(Br)cc2)C[C@@H](OCc2ccc(CO)cc2)O1)N1CCN(Cc2ccccc2)CC1,-2%,-5%,25µM*,-1%,91%,3%
COC(=O)c1ccc(NC(=O)c2cc(=O)c3ccc(C)cc3o2)cc1,/,/,-8%,2%,/,-2%
CN(CCC1CCOCC1)C(=O)CC1C(=O)NCCN1Cc1c(F)cccc1Cl (stereo not drawn),5%,-15%,45µM*,-14%,-1%,?
Nc1cccc(Oc2cnccn2)c1,0%,-14%,31%,-1%,-15%,-10%
O=C(COC(=O)c1ccccc1Oc1ccccc1)NCc1ccco1,3%,-7%,16µM*,-8%,-14%,-21%
